Data: PubChem BioAssay (NCI)
About 83,000 compounds went through this panel and 20% of them were active in at least one assay; those are over-represented in the sample as a whole.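 Values shown are percent growth following 48 h exposure of cells in 96-well plates to a single concentration of compound; below 10 was considered active.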 Activity calls are given as the source filed them.

What was measured:
Experiment in all cases: NCI-60 one-dose screen, 48 h (100 = growth as untreated, 0 = no growth, -100 = all killed)
Settings in all cases: 10 µM unless noted
DU-145 prostate = test system: DU-145 prostate
K-562 leukemia = test system: K-562 leukemia
MALME-3M melanoma = test system: MALME-3M melanoma
MDA-MB-231 breast = test system: MDA-MB-231 breast
RXF 393 renal = test system: RXF 393 renal
SF-268 CNS = test system: SF-268 CNS
SF-295 CNS = test system: SF-295 CNS
SF-539 CNS = test system: SF-539 CNS
M14 melanoma = test system: M14 melanoma
HCT-15 colon = test system: HCT-15 colon
HT29 colon = test system: HT29 colon
SNB-75 CNS = test system: SNB-75 CNS
SNB-19 CNS = test system: SNB-19 CNS
PC-3 prostate = test system: PC-3 prostate
SK-MEL-5 melanoma = test system: SK-MEL-5 melanoma
UACC-62 melanoma = test system: UACC-62 melanoma
LOX IMVI melanoma = test system: LOX IMVI melanoma
SK-MEL-28 melanoma = test system: SK-MEL-28 melanoma

Measured: growth

O=C(Nc1ccc(Cl)cc1)Nc1ccccc1CNc1nc(Nc2ccc(OCCN3CCCC3)cc2)ncc1Cl
active: DU-145 prostate -42.9% | K-562 leukemia -4.05% | MALME-3M melanoma -81% | MDA-MB-231 breast -51% | RXF 393 renal -64.6% | M14 melanoma -76.3% | HCT-15 colon 6.28% | HT29 colon 0.197% | SNB-75 CNS -17% | PC-3 prostate -8.19% | LOX IMVI melanoma -95.1% | SK-MEL-28 melanoma -77.7%
inactive: SF-268 CNS 41.7% | SF-295 CNS 89.2% | SF-539 CNS 77.6% | SNB-19 CNS 42% | SK-MEL-5 melanoma 50.2% | UACC-62 melanoma 99.3%

CCOC(=O)Nc1cc(-c2ccc(C)c(NS(C)(=O)=O)c2)nn2c(C)nnc12
inactive: DU-145 prostate 43.9% | K-562 leukemia 16.7% | MDA-MB-231 breast 26.5% | SF-268 CNS 41.6% | SF-539 CNS 17.2% | M14 melanoma 19% | SNB-19 CNS 39.1% | PC-3 prostate 23.8% | UACC-62 melanoma 12.9% | SK-MEL-28 melanoma 14.3%
active: MALME-3M melanoma -25% | RXF 393 renal -8% | SF-295 CNS -21.2% | HCT-15 colon 9.95% | HT29 colon 9.76% | SNB-75 CNS 1.74% | LOX IMVI melanoma -22.7%

CCCCNCCCN(CCCC)CCCNCCCC
inactive: DU-145 prostate 114% | K-562 leukemia 102% | MALME-3M melanoma 104% | MDA-MB-231 breast 90.1% | RXF 393 renal 96.6% | SF-268 CNS 110% | SF-295 CNS 94.4% | SF-539 CNS 103% | M14 melanoma 94.2% | HCT-15 colon 93.2% | HT29 colon 105% | SNB-75 CNS 110% | SNB-19 CNS 98.2% | PC-3 prostate 90.4% | UACC-62 melanoma 96.5% | LOX IMVI melanoma 104% | SK-MEL-28 melanoma 99.6%

COc1c(Br)cc(C(c2cc(Br)c(OC)c(Br)c2)c2ccccc2C(=O)O)cc1Br
inactive: DU-145 prostate 111% | K-562 leukemia 89.6% | MALME-3M melanoma 91.3% | MDA-MB-231 breast 102% | RXF 393 renal 107% | SF-268 CNS 98.8% | SF-295 CNS 96% | SF-539 CNS 92.2% | M14 melanoma 95.4% | HCT-15 colon 115% | HT29 colon 100% | SNB-75 CNS 76.7% | SNB-19 CNS 95.9% | PC-3 prostate 89.9% | SK-MEL-5 melanoma 100% | UACC-62 melanoma 97.9% | LOX IMVI melanoma 96.6% | SK-MEL-28 melanoma 112%

Cc1ccc(C(NC(=O)c2ccccc2)c2ccc3cccnc3c2O)cc1 (stereo not drawn)
inactive: DU-145 prostate 20.7% | K-562 leukemia 10.1% | MALME-3M melanoma 19.9% | MDA-MB-231 breast 16.5% | RXF 393 renal 41.8% | SF-295 CNS 10.3% | HCT-15 colon 28.9% | HT29 colon 22.2% | SNB-75 CNS 33.3% | SNB-19 CNS 19.9% | PC-3 prostate 26.1% | LOX IMVI melanoma 11.1% | SK-MEL-28 melanoma 30.8%
active: SF-268 CNS 8.85% | SF-539 CNS 7.53% | M14 melanoma -22.9% | SK-MEL-5 melanoma -42.3% | UACC-62 melanoma -8.42%

CC(=O)c1nn(-c2ccccc2)c(=Nc2ccccc2)cc1C
inactive: DU-145 prostate 107% | K-562 leukemia 97.3% | MALME-3M melanoma 120% | MDA-MB-231 breast 90.2% | RXF 393 renal 102% | SF-268 CNS 114% | SF-295 CNS 86.9% | SF-539 CNS 107% | M14 melanoma 120% | HCT-15 colon 93.9% | HT29 colon 95.5% | SNB-75 CNS 76.2% | SNB-19 CNS 92.4% | PC-3 prostate 80.3% | SK-MEL-5 melanoma 98.9% | UACC-62 melanoma 94.8% | LOX IMVI melanoma 98.4% | SK-MEL-28 melanoma 109%

O=C(c1ccc(Cl)cc1)c1ccc(Cl)cc1
inactive: DU-145 prostate 108% | K-562 leukemia 98.2% | MALME-3M melanoma 129% | MDA-MB-231 breast 124% | RXF 393 renal 103% | SF-268 CNS 104% | SF-295 CNS 102% | SF-539 CNS 107% | M14 melanoma 114% | HCT-15 colon 113% | HT29 colon 102% | SNB-75 CNS 112% | SNB-19 CNS 109% | PC-3 prostate 110% | SK-MEL-5 melanoma 96.4% | UACC-62 melanoma 103% | LOX IMVI melanoma 103% | SK-MEL-28 melanoma 106%

COc1cc(OC)c2c(c1Cl)O[C@]1(C2=O)C(OCc2ccccc2)=CC(=O)C[C@H]1C
inactive: DU-145 prostate 14.7% | MDA-MB-231 breast 12.9% | SF-268 CNS 21.3% | HCT-15 colon 15.7% | SNB-75 CNS 24.2% | SNB-19 CNS 36.2% | LOX IMVI melanoma 17.9% | SK-MEL-28 melanoma 16.4%
active: K-562 leukemia 2.98% | MALME-3M melanoma -42.4% | RXF 393 renal 0.23% | SF-295 CNS -58% | SF-539 CNS -16.4% | M14 melanoma 2.91% | HT29 colon 7.63% | PC-3 prostate 6.5% | UACC-62 melanoma 6.94%

CC(NNC(=S)N1CCCCCC1)c1ccc2ccccc2n1 (stereo not drawn)
inactive: DU-145 prostate 36.2% | K-562 leukemia 18.2% | MALME-3M melanoma 29.1% | MDA-MB-231 breast 41.6% | RXF 393 renal 58.3% | SF-268 CNS 39.7% | SF-539 CNS 18.6% | M14 melanoma 21% | HCT-15 colon 30.8% | HT29 colon 35.9% | SNB-75 CNS 71.4% | SNB-19 CNS 44.1% | PC-3 prostate 34.6% | SK-MEL-5 melanoma 30.9% | UACC-62 melanoma 11.3% | LOX IMVI melanoma 29.6% | SK-MEL-28 melanoma 54.7%
active: SF-295 CNS -10.9%

O=[N+]([O-])c1ccc(NS(=O)(=O)c2ccc(Cl)c(Cl)c2)cc1
inactive: DU-145 prostate 94% | K-562 leukemia 66.3% | MALME-3M melanoma 88% | MDA-MB-231 breast 76% | RXF 393 renal 93.2% | SF-268 CNS 97% | SF-295 CNS 50.3% | SF-539 CNS 82.6% | M14 melanoma 79% | HCT-15 colon 88.7% | HT29 colon 102% | SNB-75 CNS 86.7% | SNB-19 CNS 70.1% | PC-3 prostate 66.5% | SK-MEL-5 melanoma 40.2% | UACC-62 melanoma 38.8% | LOX IMVI melanoma 93.3% | SK-MEL-28 melanoma 78.4%

COc1cc(/C(Cl)=C/C=C/C(=O)c2c(C)[n+]([O-])c3ccc(Cl)cc3[n+]2[O-])cc(OC)c1OC
active: SF-268 CNS -20.1% | LOX IMVI melanoma -18.3%
inactive: DU-145 prostate 67.8% | K-562 leukemia 13.3% | MALME-3M melanoma 65.7% | MDA-MB-231 breast 30.1% | RXF 393 renal 47.9% | SF-295 CNS 36.4% | SF-539 CNS 24.3% | M14 melanoma 43.4% | HCT-15 colon 11.5% | HT29 colon 14.1% | SNB-75 CNS 19.8% | SNB-19 CNS 51.2% | PC-3 prostate 40% | SK-MEL-5 melanoma 14.2% | UACC-62 melanoma 21.2% | SK-MEL-28 melanoma 33.5%

O=C1/C(=C/c2ccc(F)cc2)Cc2ccccc21
inactive: DU-145 prostate 104% | K-562 leukemia 110% | MALME-3M melanoma 107% | MDA-MB-231 breast 107% | RXF 393 renal 99.6% | SF-268 CNS 110% | SF-295 CNS 90.8% | SF-539 CNS 107% | M14 melanoma 103% | HCT-15 colon 94.6% | HT29 colon 91% | SNB-75 CNS 83.4% | SNB-19 CNS 92.3% | PC-3 prostate 97.8% | SK-MEL-5 melanoma 99.9% | UACC-62 melanoma 95.1% | LOX IMVI melanoma 103% | SK-MEL-28 melanoma 105%

COc1ccc(/C=C2\CCc3ccccc3C2=O)cc1
inactive: DU-145 prostate 98.2% | K-562 leukemia 20.7% | MALME-3M melanoma 86.1% | MDA-MB-231 breast 87.3% | RXF 393 renal 103% | SF-268 CNS 100% | SF-295 CNS 32.5% | SF-539 CNS 105% | M14 melanoma 99.2% | HCT-15 colon 91.3% | HT29 colon 80.4% | SNB-75 CNS 69.3% | PC-3 prostate 82.1% | SK-MEL-5 melanoma 99.3% | UACC-62 melanoma 83% | LOX IMVI melanoma 77.2% | SK-MEL-28 melanoma 84.9%

COc1cccc(/C=C2\Cc3ccccc3C2=O)c1
inactive: DU-145 prostate 104% | K-562 leukemia 93.8% | MALME-3M melanoma 97% | MDA-MB-231 breast 104% | RXF 393 renal 103% | SF-268 CNS 109% | SF-295 CNS 94.6% | SF-539 CNS 101% | M14 melanoma 109% | HCT-15 colon 100% | HT29 colon 100% | SNB-75 CNS 104% | SNB-19 CNS 94.2% | PC-3 prostate 87.5% | SK-MEL-5 melanoma 100% | UACC-62 melanoma 98.9% | LOX IMVI melanoma 99.5% | SK-MEL-28 melanoma 113%

COc1cc(C(=O)c2cc3c(cc2C)OCO3)cc(OC)c1OC
inactive: DU-145 prostate 21.5% | K-562 leukemia 13.7% | MALME-3M melanoma 50.4% | MDA-MB-231 breast 23.3% | RXF 393 renal 42.9% | SF-268 CNS 43.1% | M14 melanoma 22.5% | HCT-15 colon 19.6% | SNB-75 CNS 22.7% | SNB-19 CNS 50.7% | PC-3 prostate 18.1% | UACC-62 melanoma 32.7% | LOX IMVI melanoma 19.7% | SK-MEL-28 melanoma 46.6%
active: SF-295 CNS -50.4% | SF-539 CNS 6.27% | HT29 colon 3.84% | SK-MEL-5 melanoma 0.803%

Cc1[nH]c(=O)[nH]c(=O)c1CCSSCCc1c(C)[nH]c(=O)[nH]c1=O
inactive: DU-145 prostate 113% | K-562 leukemia 95.8% | MALME-3M melanoma 115% | MDA-MB-231 breast 119% | RXF 393 renal 111% | SF-268 CNS 113% | SF-295 CNS 98.4% | SF-539 CNS 110% | M14 melanoma 95.1% | HCT-15 colon 113% | HT29 colon 99.2% | SNB-75 CNS 97.1% | SNB-19 CNS 105% | PC-3 prostate 99.6% | UACC-62 melanoma 104% | LOX IMVI melanoma 97.8% | SK-MEL-28 melanoma 114%
